# From PubChem BioAssay (Tox21)
# Results filed as inconclusive are left out. The source made the active and inactive calls. Calls come from the whole dose curve; as a rule, active = well fitted inhibition curve with a large enough effect in the signal ratio in the repeat runs, with a control signal flat; inconclusive = weak or mixed curves, or effect the other way; inactive = flat fitted curve, though single readings scatter; the % refers to the signal ratio.
# Target: D(2) dopamine receptor (Homo sapiens) (UniProt P14416)
# Sequence (P14416 whole entry, looked up): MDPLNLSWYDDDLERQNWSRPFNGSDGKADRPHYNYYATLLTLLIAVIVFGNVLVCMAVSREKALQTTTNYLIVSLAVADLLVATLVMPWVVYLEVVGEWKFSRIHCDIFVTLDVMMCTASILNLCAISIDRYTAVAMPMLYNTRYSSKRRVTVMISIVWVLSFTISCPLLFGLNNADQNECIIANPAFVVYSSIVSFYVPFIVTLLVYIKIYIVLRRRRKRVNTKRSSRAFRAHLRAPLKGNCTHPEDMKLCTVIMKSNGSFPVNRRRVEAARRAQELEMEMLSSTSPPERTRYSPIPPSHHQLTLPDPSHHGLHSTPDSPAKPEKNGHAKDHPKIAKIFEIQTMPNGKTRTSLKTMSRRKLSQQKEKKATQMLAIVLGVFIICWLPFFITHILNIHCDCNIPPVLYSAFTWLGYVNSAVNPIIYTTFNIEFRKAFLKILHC
# Assay: Dopamine D2 receptor (DRD2) small molecule antagonists, cell-based qHTS assay (AID 1963595)
# Details: HEK293-DRD2 cAMP HTRF antagonist mode; series mostly up to 92.4 µM; activity change, negative = inhibition: at the top concentration
# From the text: National Center for Advancing Translational Sciences [NCATS]
# Division of Preclinical Innovation [DPI]
# U.S. Environmental Protection Agency [EPA]
# National Institutes of Environmental Health Sciences [NIEHS]
# National Toxicology Program [NTP]
# U.S. Food and Drug Administration [FDA]
# DRD2 is the D2 subtype of the dopamine receptor, which is coupled to Gi subtype of G protein-coupled receptor. This G protein-coupled receptor inhibits adenylyl cyclase activity. The DRD2-HEK293 cell line stably expressing D2 dopamine receptor can be used for screening agonists and antagonists of interactions between D2 and its ligands. The Hek293-DRD2 cAMP assay is based on HTRF technology. It measures changes of cAMP accumulation in response to Gi coupled GPCR activation or inhibition.
# Tox21 Assay Protocol Summary:
# DRD2-Hek293 cells were dispensed at 600 cells/3uL/well in 1536-well white plates using a Multidrop Dispenser. After the assay plates were incubated at a 37 C/5% CO2 incubator for 24 h, 1 uL of Ro20-1724 at final concentration of 0.1 mM was transferred to the assay plate by a Flying Reagent Dispenser. Following Ro20-1724 addition, 23 nL of compound dissolved in DMSO, positive controls or DMSO only was added to the assay plates via Wako pintool station. The assay plates were incubated at room temperature for 10 min. Next, 1 uL of mixture of NKH477 (final concentration at 200 nM) and quinpirole (final concentration at 12 nM) was added into the plates. After the assay plates were incubated at room temperature for an additional 30 min, 2.5 ul/well of cAMP-d2 and 2.5 ul/well of anti-cAMP-cryptate were added respectively into the assay plates using a Flying Reagent Dispenser. The plates were incubated at room temperature for 1 h. The fluorescence intensity in the plates was measured at 340 nm excitation and 665 & 620 nm emission by an Envision plate reader.
# % is set by controls: 0 for no effect and ±100 for the full control effect; potency is the fitted concentration of half-maximal effect.
SMILES,"activity change, negative = inhibition",Potency
CCS(=O)(=O)CCSP(=O)(OC)OC,-0.284% (inactive),
BrCC1CO1 (stereo not given),6.48% (inactive),
CCCCc1ccccc1,22.7% (inactive),
CC(C)c1c(CN(C)C(C)Cc2ccccc2)n(C)n(-c2ccccc2)c1=O (stereo not given),25% [at 42.5 µM] (inactive),
CCCN1CCC[C@@H]2Cc3nc(N)ncc3C[C@H]21,-0.151% [at 42.5 µM] (inactive),
O=CC=O,15.5% (inactive),
CN1CCc2cc3c(cc2C1O)OCO3 (stereo not given),-0.245% (inactive),
COC(=O)c1ccccc1S(=O)(=O)NC(=O)N(C)c1nc(C)nc(OC)n1,-1.91% (inactive),
Nc1ccc([N+](=O)[O-])cc1Cl,3.22% (inactive),
CC1(C)[C@H](C=C(Cl)Cl)[C@@H]1C(=O)O[C@@H](C#N)c1cccc(Oc2ccccc2)c1,-0.403% (inactive),
COP(=S)(OC)Oc1nc(Cl)c(Cl)cc1Cl,9.33% (inactive),
C[N+](C)=CCl,21.2% (inactive),
CCCCCCC[CH2][Sn]([Cl])([Cl])[CH2]CCCCCCC,-0.54% (inactive),
CC(C)[C@]12CC(=O)[C@H](C)[C@H]1C2,-0.197% (inactive),
Cc1cc(=O)[nH]o1,12.7% (inactive),
Oc1c(Cl)c(Cl)cc(Cl)c1Cl,-0.11% (inactive),
O=C1C(Cl)C(CCl)CN1c1cccc(C(F)(F)F)c1 (stereo not given),5.27% (inactive),
Cl/C=C\Cl,-5.53% (inactive),
CC(CCc1ccccc1)NC(C)C(O)c1ccc(O)cc1 (stereo not given),,16.8 µM (active)
CNC(=O)Oc1cc(C)c(N(C)C)c(C)c1,-10.1% (inactive),

SMILES,"activity change, negative = inhibition",Potency
C[C@@H](N)[C@@H](O)c1ccccc1,-0.547% [at 42.5 µM] (inactive),
NNC(=O)c1cccnc1,-3.31% (inactive),
BrCC(Br)(Br)Br,-0.0128% (inactive),
Cc1cc(OC(=O)N(C)C)nn1C(=O)N(C)C,17.8% (inactive),
Clc1cc(Cl)c(Cl)c(Cl)c1,3.18% (inactive),
Cc1ccc2c(c1)C1CN(C)CCC1N2 (stereo not given),-2.92% [at 18.9 µM] (inactive),
O=C1c2ccccc2C(=O)C1C(=O)C(c1ccccc1)c1ccccc1,4.08% [at 42.5 µM] (inactive),
OC(c1ccc(Cl)cc1)(c1ccc(Cl)cc1)c1cccnc1,-10.7% (inactive),
Oc1ccc2ccc3cccc4ccc1c2c34,-3.29% (inactive),
Nc1cc(Cl)ccc1O,6.8% (inactive),
CO/C=C(/C(=O)OC)c1ccccc1COc1cccc(C(F)(F)F)n1,-20.2% (inactive),
CCOC(=O)CCN(SN(C)C(=O)Oc1cccc2c1OC(C)(C)C2)C(C)C,-10.4% (inactive),
CCOP(=S)(OCC)SCSCC,-4.06% (inactive),
O=[N+]([O-])[O-].[Tl+],3.56% (inactive),
CC1=C(C(=O)Nc2ccccc2)S(=O)(=O)CCO1,-2.1% (inactive),
CCOC(=O)COc1ccc(Cl)cc1Cl,-0.844% (inactive),
[Cl][Hg][c]1ccccc1,,13.7 µM (active)
CC1Sc2c(C(=O)O)c(=O)c3cc(F)c(N4CCNCC4)cc3n21 (stereo not given),-1.4% [at 42.5 µM] (inactive),
c1ccc2c(c1)Sc1ccccc1N2CC1CN2CCC1CC2 (stereo not given),-20.1% [at 42.5 µM] (inactive),
COC(=O)C(c1ccccc1)C1CCCCN1 (stereo not given),-1.75% (inactive),
